Source: PubChem BioAssay AID1628 (Sanford-Burnham Center for Chemical Genomics, 2009)
Out of some 190,000 compounds screened, about 930 (0.49%) were called active. This is one part of the list. Results with a measured potency or affinity are listed apart. Unmarked numbers belong to inactive results.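 How the source made its calls: active means z-score of insulin promoter reporter brightness in nuclei below -3 at 5 µM, with at least 500 cells counted; inconclusive means wells with under 500 cells, flagged as toxic or sparse; inactive means the rest.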

Test: decrease of insulin promoter-GFP reporter – imaging, high-content screening, mouse beta cells (AID 1628)
Details: MIN6 insulin promoter GFP reporter, at 5 µM, active compounds read low

**Q.** With Cc1ccc(S(=O)(=O)N2CCCC2C(=O)N(C)Cc2cccs2)cc1 (stereo unspecified) as the molecule, how does the z-score read?
**A.** 4.2

**Q.** Which z-score does the source give for O=C1/C(=C/c2ccc(N3CCOCC3)o2)SC(=Nc2ccccc2)N1CCc1c[nH]c2ccccc12 here?
**A.** 17.8

**Q.** Which z-score does the source give for COc1cccc(/C=N/NC(=O)c2ccc(N(C)S(=O)(=O)c3ccccc3)cc2)c1OC here?
**A.** 3.8

**Q.** With COc1ccc(NC(=O)CSc2ncccc2C(=O)OC(C)C)cc1OC as the molecule, how does the z-score read?
**A.** -5.26 (active)

**Q.** For CCC(/C=C1\Sc2ccc(OC)cc2N1CC)=C\c1sc2ccc(OC)cc2[n+]1CCCS(=O)(=O)[O-], which z-score is on record?
**A.** -3.29 (active)

**Q.** Which z-score does the source give for N=c1oc2c3c4c(cc2cc1C(=O)Nc1ccccc1)CCCN4CCC3 here?
**A.** 18

**Q.** Which z-score does the source give for CC(=O)n1c(C=Nc2ccccc2)c(O)c2ccccc21 here?
**A.** 3.61

**Q.** Which z-score does the source give for COc1ccccc1C(=O)NC(=Nc1nc2ccccc2o1)NC(=O)c1ccccc1OC here?
**A.** -6.44 (active)

**Q.** Which z-score does the source give for Cc1nc2ncnn2c(N2CCCC(C(=O)Nc3ccc4c(c3)CCC4)C2)c1C (stereo unspecified) here?
**A.** -5.29 (active)

**Q.** With O=c1[nH]c(-c2ccccn2)nc2sc(-c3ccccc3)cc12 as the molecule, how does the z-score read?
**A.** -6.56 (active)

**Q.** For COc1ccc(-n2c(SCC(=O)Nc3cccc4ccccc34)nc(O)cc2=O)cc1, which z-score is on record?
**A.** -6.42 (active)

**Q.** With Nc1c(C(=O)Nc2nccs2)sc2nc(-c3cccs3)cc(C(F)(F)F)c12 as the molecule, how does the z-score read?
**A.** 5.95

**Q.** With CN(C)S(=O)(=O)c1ccc(NC(=O)C2COc3ccccc3O2)cc1 (stereo unspecified) as the molecule, how does the z-score read?
**A.** 2

**Q.** Which z-score does the source give for O=C(CCNS(=O)(=O)c1ccc(Cl)cc1)NCc1cccs1 here?
**A.** 1.64

**Q.** Which z-score does the source give for CN(C)c1ccc(/C=C/c2ccc3ccccc3n2)cc1 here?
**A.** 7.29

**Q.** Which z-score does the source give for S=C(N/N=C/c1cccs1)NC1CC2CCC1C2 (stereo unspecified) here?
**A.** -3.1 (active)

**Q.** With CCOC(=O)c1nnn(-c2nonc2N)c1-c1ccc(OCC)cc1 as the molecule, how does the z-score read?
**A.** 3.82

**Q.** For COc1ccccc1NC(=O)CSc1nc2c(sc3ccccc32)c(=O)n1CCN(C)C, which z-score is on record?
**A.** 2.23

**Q.** Which z-score does the source give for Nn1c(=O)[nH]c2ccccc2c1=O here?
**A.** -0.08

**Q.** With CN(CCC#N)C(=O)COC(=O)c1ccc(Cl)c(S(N)(=O)=O)c1 as the molecule, how does the z-score read?
**A.** -5.92 (active)

**Q.** Which z-score does the source give for Cc1ccc(C(OCC(O)CNC(C)c2ccccc2)c2ccccc2)cc1 (stereo unspecified) here?
**A.** -3.13 (active)

**Q.** For CCNc1c2c3c(cccc3n(C)c1=O)C(=O)c1ccccc1-2, which z-score is on record?
**A.** 15.6

**Q.** Which z-score does the source give for COc1ccccc1NC(=S)N(Cc1ccc(C)cc1)Cc1ccccn1 here?
**A.** 1.92

**Q.** For O=C1c2cccc3c(N4CCCCC4)ccc(c23)C(=O)N1c1ccc(O)cc1, which z-score is on record?
**A.** 6.1

**Q.** For Cc1ccc(Cn2c(=N)n(CC(O)c3ccco3)c3ccccc32)cc1 (stereo unspecified), which z-score is on record?
**A.** -11.4 (active)

**Q.** Which z-score does the source give for COc1ccc(-c2nnc(SCC3CCCO3)n2C)cc1 (stereo unspecified) here?
**A.** 2.62

**Q.** With CCOc1ccc(NC2=NCC(=O)N2Cc2cccs2)cc1 as the molecule, how does the z-score read?
**A.** 4.8

**Q.** For CCOC(=O)C1C(=O)CC(C)(O)C(C(=O)OCC)C1c1ccccc1 (stereo unspecified), which z-score is on record?
**A.** 0.91

**Q.** Which z-score does the source give for Cc1cc(C)c2nc(NNC(=O)c3cc(-c4cccs4)nc4ccccc34)sc2c1 here?
**A.** 3.73

**Q.** For CN(C)c1ccc(/C=C2\SC(=O)N(CC(O)Cn3c4ccccc4c4ccccc43)C2=O)cc1 (stereo unspecified), which z-score is on record?
**A.** 3.6

**Q.** Which z-score does the source give for NC1=NC[C@@H](Cc2ccc(O)cc2)N1CCCCC1CCCCC1 here?
**A.** -1.05

**Q.** Which z-score does the source give for Cn1c(=O)[nH]c(=O)c2c1nc(N1CCCCC1)n2CCCSc1nc2ccccc2s1 here?
**A.** 0.01

**Q.** For O=C(NCc1ccccn1)c1ccc(Cn2cc(Br)cn2)o1, which z-score is on record?
**A.** -3.96 (active)

**Q.** For COc1cnc(-c2ccccn2)nc1NC(C)C, which z-score is on record?
**A.** -4.73 (active)

**Q.** With COC(=O)c1cc(NC(=O)c2ccccc2)c(=O)oc1/C=C/Nc1ccc(Oc2ccccc2)cc1 as the molecule, how does the z-score read?
**A.** 10.8

**Q.** For CCCN1C(=O)/C(=C/c2c(NCCCOCC)nc3c(C)cccn3c2=O)SC1=S, which z-score is on record?
**A.** 5.71

**Q.** Which z-score does the source give for Cc1cc(C)cc(-n2c(=O)c3sccc3n(CC(=O)NCc3ccco3)c2=O)c1 here?
**A.** 4.64

**Q.** For CC(C)(C)c1ccc(C(=O)c2c[nH]c(C(=O)NCC3CCCO3)c2)cc1 (stereo unspecified), which z-score is on record?
**A.** -4.57 (active)

**Q.** For COC(CNC(=O)CSCc1nc(-c2ccc(SC)cc2)oc1C)OC, which z-score is on record?
**A.** 2.32

**Q.** Which z-score does the source give for COc1ccc(C(NC(C)=O)c2ccc3cccnc3c2O)c(OC)c1 (stereo unspecified) here?
**A.** -5.39 (active)

**Q.** For C=CCn1c(/N=C/c2ccc3c(c2)OCO3)nc2ccccc21, which z-score is on record?
**A.** 0.8

**Q.** Which z-score does the source give for CC(=O)OCCCN1C(=O)c2ccc(Br)cc2C1=O here?
**A.** 1.19

**Q.** Which z-score does the source give for Cc1ccc(NC(=O)CCl)c(C)c1 here?
**A.** 3.51

**Q.** For Cc1cc2c(ncn2C)c(NS(=O)(=O)c2ccccc2Cl)c1C, which z-score is on record?
**A.** -4.59 (active)

**Q.** For COC(=O)c1ccc(N2C(=O)CC(Sc3n[nH]c(C)n3)C2=O)cc1 (stereo unspecified), which z-score is on record?
**A.** 1.02

**Q.** Which z-score does the source give for CCCNC(=O)c1cc(OC)c(OC)cc1[N+](=O)[O-] here?
**A.** -4.31 (active)

**Q.** With CC1CCCN(c2nc3c(c(=O)n(C)c(=O)n3C)n2CCSc2nc3ccccc3s2)C1 (stereo unspecified) as the molecule, how does the z-score read?
**A.** 3.19

**Q.** Which z-score does the source give for O=C(O)C1CCN(C(=O)OCc2ccccc2)CC1 here?
**A.** -4.9 (active)

**Q.** For COc1ccc(N(CC(=O)Nc2ccccc2C(=O)NCC(C)C)S(C)(=O)=O)cc1, which z-score is on record?
**A.** -3.31 (active)

**Q.** For CCc1nc(Nc2ccc(N3CCN(C(C)=O)CC3)cc2)c2oc3ccccc3c2n1, which z-score is on record?
**A.** -4.54 (active)

**Q.** With Cc1ccc(-n2c(C)nc3oc4ccccc4c(=O)c3c2=O)cc1 as the molecule, how does the z-score read?
**A.** 3.88

**Q.** Which z-score does the source give for CCOc1ccc2nc(C)cc(Nc3cccc([N+](=O)[O-])c3)c2c1 here?
**A.** -3.35 (active)

**Q.** For CC(=O)Nc1sc(/C(C#N)=C/c2ccc(Cl)c(Cl)c2)nc1-c1ccc(C)cc1, which z-score is on record?
**A.** 17.4

**Q.** With COc1ccc(S(=O)(=O)N(C)CC(=O)Nc2ccc3c(c2)OCO3)cc1OC as the molecule, how does the z-score read?
**A.** -5.9 (active)

**Q.** Which z-score does the source give for Clc1cccc(-c2cc3nc4c(c(N5CCNCC5)n3n2)CCCC4)c1 here?
**A.** -0.83

**Q.** For Brc1ccc2oc3c(N4CCOCC4)ncnc3c2c1, which z-score is on record?
**A.** -0.34

**Q.** Which z-score does the source give for CCOC(=O)c1ccc(NC(=O)COc2ccc(S(=O)(=O)NC(C)CC)cc2)cc1 (stereo unspecified) here?
**A.** 3.08

**Q.** With Cc1nc2ccccc2nc1N/N=C/c1ccc(O)cc1O as the molecule, how does the z-score read?
**A.** -3.3 (active)

**Q.** For CCCCNC(=O)CSc1cc(=O)n(C)c2ccccc12, which z-score is on record?
**A.** -4.57 (active)

**Q.** Which z-score does the source give for CCOc1ccccc1-c1c2cc(O)c(=O)cc-2oc2cc(O)c(O)cc12 here?
**A.** 8.08

**Q.** With CCCCn1nc2cc(C(=O)N(CC)c3ccc(OC)cc3)ccc2c1OCC as the molecule, how does the z-score read?
**A.** -3.8 (active)
